Experimental data as given in the supplement of paper PMC11732987, “Enantioselective OTUD7B fragment discovery through chemoproteomics screening and high-throughput optimisation” (Communications Chemistry, 2025).

What was measured:
Experiment in all cases: log2 ratio of Biotin-Ahx-Ub-VS probe labelling (fragment/DMSO); higher = less target engagement (more negative = stronger competition), active = hit call of the paper (q ≤ 0.05, log2 ratio ≤ -1)
Details in all cases: compound concentration: 200 uM; treatment time: 3 h
USP34 = USP34 (UniProt Q70CQ2)
In short: (§1)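 Using Biotin-Ahx-Ub-VS at 0.5 µM final for 1 h, DUBs were labelled in HEK293T lysate (495 µg per sample) that had first been treated in triplicate with fragment at 200 µM or vehicle for 3 h. NeutrAvidin enrichment, LysC and trypsin digestion and diaPASEF LC-MS/MS followed. Spectronaut label-free quantities were global-median-normalised. Values are average log2 fragment/vehicle ratios by unpaired t-test, using proteins with ≥2 unique peptides.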

USP36 = molecular target: T1, USP36 (UniProt Q9P275)
T1 sequence (whole entry): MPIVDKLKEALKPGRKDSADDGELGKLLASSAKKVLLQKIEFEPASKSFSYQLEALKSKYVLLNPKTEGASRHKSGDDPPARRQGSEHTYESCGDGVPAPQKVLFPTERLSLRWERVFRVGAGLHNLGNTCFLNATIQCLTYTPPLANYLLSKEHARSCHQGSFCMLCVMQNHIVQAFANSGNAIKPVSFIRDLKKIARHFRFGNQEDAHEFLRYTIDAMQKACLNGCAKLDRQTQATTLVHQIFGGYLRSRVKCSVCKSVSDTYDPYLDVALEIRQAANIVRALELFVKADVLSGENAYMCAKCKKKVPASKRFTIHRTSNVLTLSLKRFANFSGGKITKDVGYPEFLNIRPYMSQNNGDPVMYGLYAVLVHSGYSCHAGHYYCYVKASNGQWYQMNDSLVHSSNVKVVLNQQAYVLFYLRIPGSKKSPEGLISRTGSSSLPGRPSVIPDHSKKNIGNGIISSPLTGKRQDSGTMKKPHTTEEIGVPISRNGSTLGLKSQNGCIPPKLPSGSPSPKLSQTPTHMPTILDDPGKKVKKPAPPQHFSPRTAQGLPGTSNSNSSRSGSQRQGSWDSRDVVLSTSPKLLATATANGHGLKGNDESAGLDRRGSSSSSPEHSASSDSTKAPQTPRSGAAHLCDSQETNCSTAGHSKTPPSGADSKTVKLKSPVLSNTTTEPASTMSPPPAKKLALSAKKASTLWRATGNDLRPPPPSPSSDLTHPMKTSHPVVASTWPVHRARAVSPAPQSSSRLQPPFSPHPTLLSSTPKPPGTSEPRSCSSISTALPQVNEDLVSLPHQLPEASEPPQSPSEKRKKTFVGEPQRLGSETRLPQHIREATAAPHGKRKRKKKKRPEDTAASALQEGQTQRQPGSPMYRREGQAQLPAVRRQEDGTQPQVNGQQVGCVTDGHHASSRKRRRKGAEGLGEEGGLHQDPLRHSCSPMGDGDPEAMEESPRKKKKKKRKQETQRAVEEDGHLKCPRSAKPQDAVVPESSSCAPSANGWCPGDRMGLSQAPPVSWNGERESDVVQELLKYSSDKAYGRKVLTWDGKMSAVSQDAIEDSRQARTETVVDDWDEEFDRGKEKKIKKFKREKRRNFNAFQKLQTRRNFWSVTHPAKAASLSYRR
In short: as §1

USP38 = molecular target: T2, USP38 (UniProt Q8NB14)
T2 sequence (whole entry): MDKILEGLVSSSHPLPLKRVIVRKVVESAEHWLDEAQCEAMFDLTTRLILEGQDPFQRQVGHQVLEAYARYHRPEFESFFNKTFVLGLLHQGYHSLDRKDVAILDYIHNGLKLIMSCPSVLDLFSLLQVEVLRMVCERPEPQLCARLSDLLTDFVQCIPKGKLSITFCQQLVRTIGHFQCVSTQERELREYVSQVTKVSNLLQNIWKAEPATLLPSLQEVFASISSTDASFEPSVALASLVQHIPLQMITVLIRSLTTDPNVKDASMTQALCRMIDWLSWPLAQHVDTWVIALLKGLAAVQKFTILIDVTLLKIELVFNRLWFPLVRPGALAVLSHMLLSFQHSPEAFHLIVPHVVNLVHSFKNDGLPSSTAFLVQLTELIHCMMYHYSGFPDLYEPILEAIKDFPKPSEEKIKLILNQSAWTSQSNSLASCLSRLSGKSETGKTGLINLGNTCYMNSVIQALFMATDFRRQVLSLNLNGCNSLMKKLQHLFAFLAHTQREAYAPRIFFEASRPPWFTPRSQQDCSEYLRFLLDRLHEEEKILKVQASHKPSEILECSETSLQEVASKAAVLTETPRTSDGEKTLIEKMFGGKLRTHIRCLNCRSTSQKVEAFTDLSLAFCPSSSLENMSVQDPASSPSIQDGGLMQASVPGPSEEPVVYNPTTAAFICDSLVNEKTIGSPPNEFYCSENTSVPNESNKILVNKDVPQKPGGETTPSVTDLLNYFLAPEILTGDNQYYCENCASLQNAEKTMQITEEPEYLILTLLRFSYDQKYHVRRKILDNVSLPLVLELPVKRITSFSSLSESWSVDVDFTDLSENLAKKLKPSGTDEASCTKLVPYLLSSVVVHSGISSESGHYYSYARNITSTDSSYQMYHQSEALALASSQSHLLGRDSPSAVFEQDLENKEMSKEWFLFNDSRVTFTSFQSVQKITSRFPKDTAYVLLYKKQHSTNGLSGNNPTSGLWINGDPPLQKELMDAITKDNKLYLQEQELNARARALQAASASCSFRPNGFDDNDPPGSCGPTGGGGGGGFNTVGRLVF
In short: as §1

USP39 = molecular target: T3, USP39 (UniProt Q53GS9)
T3 sequence (whole entry): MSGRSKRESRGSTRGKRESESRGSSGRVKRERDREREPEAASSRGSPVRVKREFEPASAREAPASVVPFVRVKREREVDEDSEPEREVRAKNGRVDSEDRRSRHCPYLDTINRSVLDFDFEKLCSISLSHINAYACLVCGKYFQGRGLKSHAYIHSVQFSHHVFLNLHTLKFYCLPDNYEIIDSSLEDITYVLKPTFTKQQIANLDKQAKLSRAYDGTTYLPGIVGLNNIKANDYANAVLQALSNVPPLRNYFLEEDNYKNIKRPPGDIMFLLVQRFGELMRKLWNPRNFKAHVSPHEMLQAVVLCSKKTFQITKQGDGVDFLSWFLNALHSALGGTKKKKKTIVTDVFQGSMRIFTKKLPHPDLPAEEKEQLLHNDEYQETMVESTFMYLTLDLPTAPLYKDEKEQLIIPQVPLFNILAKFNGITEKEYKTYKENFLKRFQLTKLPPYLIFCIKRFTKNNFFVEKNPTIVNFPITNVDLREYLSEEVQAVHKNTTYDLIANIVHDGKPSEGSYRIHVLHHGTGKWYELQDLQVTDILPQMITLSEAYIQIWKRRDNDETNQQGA
In short: as §1

USP4 = molecular target: T4, USP4 (UniProt Q13107)
T4 sequence (whole entry): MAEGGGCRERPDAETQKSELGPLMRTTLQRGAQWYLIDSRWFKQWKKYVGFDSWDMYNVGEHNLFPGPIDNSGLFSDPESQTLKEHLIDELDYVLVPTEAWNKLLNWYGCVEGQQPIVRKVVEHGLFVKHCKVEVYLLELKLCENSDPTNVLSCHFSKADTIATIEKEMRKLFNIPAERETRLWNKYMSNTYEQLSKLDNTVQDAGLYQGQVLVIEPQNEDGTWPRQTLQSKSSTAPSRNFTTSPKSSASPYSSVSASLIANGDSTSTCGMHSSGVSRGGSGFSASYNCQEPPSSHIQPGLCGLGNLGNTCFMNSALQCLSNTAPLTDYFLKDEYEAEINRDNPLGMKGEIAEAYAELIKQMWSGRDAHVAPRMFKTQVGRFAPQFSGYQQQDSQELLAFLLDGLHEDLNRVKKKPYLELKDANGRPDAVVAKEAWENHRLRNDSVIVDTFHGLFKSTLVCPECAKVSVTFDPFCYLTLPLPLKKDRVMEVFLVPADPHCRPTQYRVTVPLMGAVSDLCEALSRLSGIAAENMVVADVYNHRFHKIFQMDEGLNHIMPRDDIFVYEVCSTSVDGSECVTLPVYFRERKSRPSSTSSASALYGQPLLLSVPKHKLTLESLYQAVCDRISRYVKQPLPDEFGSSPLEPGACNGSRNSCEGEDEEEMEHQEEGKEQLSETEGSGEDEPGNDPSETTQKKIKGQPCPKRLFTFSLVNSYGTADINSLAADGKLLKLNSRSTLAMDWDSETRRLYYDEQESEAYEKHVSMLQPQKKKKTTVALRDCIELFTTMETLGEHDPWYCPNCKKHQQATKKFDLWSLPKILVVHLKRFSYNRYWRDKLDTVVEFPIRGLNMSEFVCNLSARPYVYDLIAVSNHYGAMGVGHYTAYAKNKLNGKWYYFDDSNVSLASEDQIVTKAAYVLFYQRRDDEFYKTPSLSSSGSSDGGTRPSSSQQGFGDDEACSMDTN
In short: as §1

Measured: log2 ratio of Biotin-Ahx-Ub-VS probe labelling

Sequence of USP34 (Q70CQ2 whole entry, the tested form may be a part): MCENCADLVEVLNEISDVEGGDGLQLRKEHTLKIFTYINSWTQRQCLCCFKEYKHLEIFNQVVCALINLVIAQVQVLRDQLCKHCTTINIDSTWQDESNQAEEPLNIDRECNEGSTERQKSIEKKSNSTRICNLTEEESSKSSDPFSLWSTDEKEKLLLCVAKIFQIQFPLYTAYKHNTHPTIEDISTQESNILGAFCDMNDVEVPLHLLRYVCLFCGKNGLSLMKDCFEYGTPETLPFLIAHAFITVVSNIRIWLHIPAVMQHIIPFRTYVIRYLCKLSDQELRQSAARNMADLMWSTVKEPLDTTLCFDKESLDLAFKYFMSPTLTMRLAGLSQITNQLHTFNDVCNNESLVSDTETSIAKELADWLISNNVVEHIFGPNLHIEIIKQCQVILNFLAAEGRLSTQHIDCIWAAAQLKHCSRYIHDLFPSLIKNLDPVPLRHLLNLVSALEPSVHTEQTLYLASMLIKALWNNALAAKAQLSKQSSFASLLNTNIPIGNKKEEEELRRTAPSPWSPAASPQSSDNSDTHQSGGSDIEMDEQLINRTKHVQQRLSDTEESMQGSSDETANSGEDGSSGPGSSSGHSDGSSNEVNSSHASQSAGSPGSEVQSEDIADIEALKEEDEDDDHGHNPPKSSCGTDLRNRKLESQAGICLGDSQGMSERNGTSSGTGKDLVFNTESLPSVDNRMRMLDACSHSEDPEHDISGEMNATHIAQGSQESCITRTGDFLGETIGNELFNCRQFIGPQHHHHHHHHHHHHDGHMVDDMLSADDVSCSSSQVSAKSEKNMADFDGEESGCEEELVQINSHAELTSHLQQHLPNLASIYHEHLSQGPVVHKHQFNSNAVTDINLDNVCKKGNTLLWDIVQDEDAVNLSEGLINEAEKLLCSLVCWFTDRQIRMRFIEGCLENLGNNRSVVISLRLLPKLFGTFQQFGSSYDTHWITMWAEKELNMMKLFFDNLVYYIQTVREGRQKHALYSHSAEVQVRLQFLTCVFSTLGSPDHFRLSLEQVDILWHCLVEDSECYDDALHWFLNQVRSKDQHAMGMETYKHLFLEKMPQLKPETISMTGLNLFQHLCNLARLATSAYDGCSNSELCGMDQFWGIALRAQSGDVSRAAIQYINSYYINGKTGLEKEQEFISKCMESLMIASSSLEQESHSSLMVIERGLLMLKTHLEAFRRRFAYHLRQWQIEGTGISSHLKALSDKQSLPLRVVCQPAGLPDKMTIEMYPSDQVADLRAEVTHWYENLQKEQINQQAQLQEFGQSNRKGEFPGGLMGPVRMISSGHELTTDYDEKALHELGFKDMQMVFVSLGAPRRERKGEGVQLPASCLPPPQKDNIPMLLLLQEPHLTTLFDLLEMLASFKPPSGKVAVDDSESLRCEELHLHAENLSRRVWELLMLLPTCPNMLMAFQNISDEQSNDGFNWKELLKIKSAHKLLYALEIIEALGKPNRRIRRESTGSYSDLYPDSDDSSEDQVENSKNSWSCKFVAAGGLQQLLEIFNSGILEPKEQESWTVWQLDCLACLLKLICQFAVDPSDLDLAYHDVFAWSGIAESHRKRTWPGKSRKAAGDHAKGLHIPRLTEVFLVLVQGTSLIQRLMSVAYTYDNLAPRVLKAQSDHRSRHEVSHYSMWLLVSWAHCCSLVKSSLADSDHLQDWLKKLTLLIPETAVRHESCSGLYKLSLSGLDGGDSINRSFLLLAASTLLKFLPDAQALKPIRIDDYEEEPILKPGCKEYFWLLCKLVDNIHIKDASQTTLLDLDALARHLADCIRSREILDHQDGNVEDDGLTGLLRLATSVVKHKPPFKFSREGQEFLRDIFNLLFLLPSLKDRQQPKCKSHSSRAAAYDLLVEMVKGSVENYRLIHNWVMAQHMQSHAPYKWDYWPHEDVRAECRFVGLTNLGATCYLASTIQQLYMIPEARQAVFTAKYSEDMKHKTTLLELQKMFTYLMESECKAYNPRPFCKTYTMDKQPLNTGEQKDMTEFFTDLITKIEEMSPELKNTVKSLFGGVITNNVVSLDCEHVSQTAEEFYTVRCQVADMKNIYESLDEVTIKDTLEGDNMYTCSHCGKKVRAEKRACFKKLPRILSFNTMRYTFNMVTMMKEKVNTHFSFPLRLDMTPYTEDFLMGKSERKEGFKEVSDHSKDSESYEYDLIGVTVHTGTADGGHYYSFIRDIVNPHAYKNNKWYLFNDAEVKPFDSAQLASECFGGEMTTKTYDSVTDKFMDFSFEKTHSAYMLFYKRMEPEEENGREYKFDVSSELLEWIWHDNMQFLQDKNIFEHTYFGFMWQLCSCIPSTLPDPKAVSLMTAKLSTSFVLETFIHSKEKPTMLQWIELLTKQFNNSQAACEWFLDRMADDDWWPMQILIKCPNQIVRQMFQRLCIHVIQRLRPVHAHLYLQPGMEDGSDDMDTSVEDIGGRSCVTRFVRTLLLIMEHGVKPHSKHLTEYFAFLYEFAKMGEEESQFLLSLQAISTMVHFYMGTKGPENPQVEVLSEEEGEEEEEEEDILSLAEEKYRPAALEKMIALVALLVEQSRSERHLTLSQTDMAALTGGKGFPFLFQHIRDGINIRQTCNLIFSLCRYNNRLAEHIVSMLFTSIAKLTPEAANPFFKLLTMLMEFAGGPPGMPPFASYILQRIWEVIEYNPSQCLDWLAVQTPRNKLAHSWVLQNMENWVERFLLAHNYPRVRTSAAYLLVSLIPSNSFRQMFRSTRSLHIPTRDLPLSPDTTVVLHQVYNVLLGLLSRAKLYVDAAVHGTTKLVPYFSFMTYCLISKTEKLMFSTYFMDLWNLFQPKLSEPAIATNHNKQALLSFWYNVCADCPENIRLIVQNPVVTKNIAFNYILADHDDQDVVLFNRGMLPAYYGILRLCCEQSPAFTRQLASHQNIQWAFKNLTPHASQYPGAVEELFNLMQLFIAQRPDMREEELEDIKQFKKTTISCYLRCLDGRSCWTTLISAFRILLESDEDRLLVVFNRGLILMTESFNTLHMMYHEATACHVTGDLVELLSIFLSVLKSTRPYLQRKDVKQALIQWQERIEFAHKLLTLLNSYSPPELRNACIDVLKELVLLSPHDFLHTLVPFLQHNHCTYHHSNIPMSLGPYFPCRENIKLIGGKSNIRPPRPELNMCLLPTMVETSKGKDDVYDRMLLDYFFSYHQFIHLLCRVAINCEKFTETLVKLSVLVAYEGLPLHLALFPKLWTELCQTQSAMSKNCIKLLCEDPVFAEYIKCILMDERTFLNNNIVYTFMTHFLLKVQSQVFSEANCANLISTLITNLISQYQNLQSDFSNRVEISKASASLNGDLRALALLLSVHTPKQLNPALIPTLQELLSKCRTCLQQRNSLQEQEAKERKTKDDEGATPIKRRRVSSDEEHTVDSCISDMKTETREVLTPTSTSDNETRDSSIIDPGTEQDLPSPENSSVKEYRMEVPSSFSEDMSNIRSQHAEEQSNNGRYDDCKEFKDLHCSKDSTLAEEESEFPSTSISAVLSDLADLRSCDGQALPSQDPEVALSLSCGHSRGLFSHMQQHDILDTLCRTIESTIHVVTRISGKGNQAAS

Cl.Cn1cnc2cc(CNC(=O)CCl)ccc21
inactive: USP34 -0.0912 | USP36 -0.188 | USP38 -0.21 | USP39 -0.337 | USP4 -0.0327
